# Shown are actives, neighbours in structure and some others; about 3.1% of the full set was active somewhere.
# C8 TRAIL sens: sensitizes caspase-8 expressing cells to TRAIL; inhibition (viability loss, TRAIL sensitization), % at 10 µM; NB7+C8 cells + TRAIL, ATPlite viability luminescence; 360,000 tested, 1% active;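 active means compounds causing at least 50% loss of cell viability in the single-dose screen, relative to plate controls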
# Peg3 promoter: inhibitors of Peg3 promoter; HeLa PEG-Prom luciferase reporter, luminescence, overnight; inhibition, % at 20 µM; 360,000 tested, 1.7% active;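 active means inhibition of at least 50% at 20 µM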
# PPC-1+TRAIL kill: kills PPC-1 cancer cells in the presence of TRAIL; PPC-1 cells + TRAIL, ATPLite viability luminescence; cell killing (% activity), % at 4 µM or 5 µM; 220,000 tested, 0.41% active;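 active means cell killing above 50% in the first pass at 4 µM, then a duplicate retest at 5 µM averaging 50% or more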
# KKLEB tox: counter-screen for CF NF-kB inhibitors: cytotoxicity; KKLEB CF airway cells viability, ATPlite luminescence, overnight; hits give low values; cells stimulated with P. aeruginosa culture filtrate; activity change (cytotoxicity), % at 5 µM; 360,000 tested, 0.36% active; AID 602141;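 active means corrected activity change at or below -50% at 5 µM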
# CF NFkB block: cystic fibrosis NF-kB activation inhibition; KKLEB NF-kB-GFP reporter, PAF-induced, GFP fluorescence overnight; inhibition, % at 5 µM; 360,000 tested, 0.86% active; AID 588850;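 active means at least 50% inhibition at 5 µM, scaled per plate between neutral and stimulator controls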;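 further: PAF is a Pseudomonas aeruginosa culture filtrate used as stimulus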
# HIF-2a block: blocks HIF-2a reporter activity | inhibition, % at 18.8 µM | 360,000 tested, 0.72% active | AID 624352 | 786-0 RCC cells HIF-2a reporter, luciferase luminescence, overnight;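 active means inhibition of the luminescence signal of 40% or more relative to plate controls, in a single-dose primary screen at 18.75 µM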
# A number is an active result; 0 = inactive; - = no result shown.
SMILES,C8 TRAIL sens,Peg3 promoter,PPC-1+TRAIL kill,KKLEB tox,CF NFkB block,HIF-2a block
Cc1ccc(NC(=O)/C(=C/c2cccc([N+](=O)[O-])c2)NC(=O)C2CCCCC2)c(C)c1,0,59,0,0,0,0
c1ccc(CSc2nc3ccccc3[nH]2)cc1,0,0,0,0,0,0
COc1cccc2oc3ccc(C#Cc4ccccn4)cc3c(=O)c12,69.2,0,-,0,0,0
COc1ccc(N=N/C(=C\O)C(=O)c2cccs2)cc1,0,0,0,0,76,0
CCOc1cc(/C=C2\C(=O)ON=C2C)ccc1OCc1ccccc1,0,89.5,0,0,0,67.0
CCOc1cc(CNC(C)(C)CO)cc(Br)c1OCc1ccc(Cl)cc1Cl,0,58,0,0,0,0
COc1ccccc1S(=O)(=O)N(C)C[C@@H]1OCc2cnnn2CCCC(=O)N([C@@H](C)CO)C[C@H]1C,0,0,-,0,0,0
O=C(Cc1ccccc1)N/N=C/c1ccc([N+](=O)[O-])s1,0,0,0,0,0,0
Clc1ccc2nc(-c3cccc(SC4CCCCC4)c3)c(NCc3ccccc3)n2c1,0,0,-,0,0,0
CCc1nc2ccc(C(=O)NCCCN(C)C)cn2c1N(C)CCCc1ccccc1,0,53,-,0,0,0
CCC(CC)CN1CCC(CN2C(=S)NC[C@@H]2CC(C)C)CC1,0,0,-,0,0,0
COc1ccc(C(CCNC(C)c2ccccc2)C(C)C)cc1 (stereo not drawn),0,0,0,0,0,0
COc1ccc(C(CCN2CCCCC2)c2c(OC)cc(OC)c3c(-c4ccccc4)cc(=O)oc23)cc1 (stereo not drawn),0,96,0,0,0,0
COc1ccc2nc(NC(=O)Nc3ccccc3)sc2c1,59,0,0,0,0,0
CCOC(=O)Nc1ccc(S(=O)(=O)N2CCOCC2)cc1,0,0,0,0,0,0
COc1ccc(S(=O)(=O)N2CCC(C(=O)NN3CCCCC3)CC2)cc1OC,0,0,-,0,0,0
Cc1ccc2[nH]c3c(=O)n(CC(=O)Nc4ccccc4N4CCN(C)CC4)ncc3c2c1,0,52.8,-,0,0,0
O=C(CCS(=O)(=O)c1ccccc1)Nc1nc2c(s1)COc1ccccc1-2,0,92,0,0,0,0
COc1ccc(C(=O)/C=C/c2ccc(OC)c(CN3CCOCC3)c2)cc1,0,0,0,0,0,0
CCc1nc2ccc(C(=O)NC3CCN(Cc4ccccc4)CC3)cn2c1N(C)Cc1cc2ccccc2s1,0,94,-,0,0,0
Nc1ccc2c(c1)Cc1c(F)cccc1-2,0,0,-,0,0,0
COc1ccc(CNC(=O)CSc2nnc3c(n2)[nH]c2ccc(OC)cc23)cc1,0,0,-,0,0,0
CSc1ccc(/C=C/C(=O)c2c(O)cc(C)oc2=O)cc1,63.8,0,-,0,0,0
CC(C)N1C(=O)/C(=C\c2nc3ccccc3c(=O)n2-c2ccccc2)c2ccccc21,0,0,0,0,0,87.0
COc1ccc(-c2coc3c(C(=O)Nc4cccnc4)cccc23)c(C)c1,0,0,-,0,0,0
SMILES,C8 TRAIL sens,Peg3 promoter,PPC-1+TRAIL kill,KKLEB tox,CF NFkB block,HIF-2a block
Cc1cnc(C)c(Nc2nc(C(N)Cc3ccc(Cl)cc3)cs2)n1 (stereo not drawn),0,0,-,0,0,0
O=C(/C=C/c1ccc(Cl)cc1)c1ccc([N+](=O)[O-])o1,59.8,106.6,-,0,95.8,49.0
COc1ccccc1C(=O)Nc1nc(-c2ccc(S(=O)(=O)N3CCOCC3)cc2)cs1,76,95,0,0,0,0
CC(=O)c1ccc(S(=O)(=O)NCCOc2ccccc2)cc1,0,0,-,0,0,0
c1c2c(cc3sc(N4CCOCC4)nc13)OCO2,0,0,0,0,0,0
COC(=O)c1cc(NC(=O)CN(C)C2CCS(=O)(=O)C2)cc(C(=O)OC)c1 (stereo not drawn),0,0,-,0,0,0
CCCCOCCCNC(=O)C[C@@H]1C[C@@]2(C(=O)OC)CC(C)(C)CC=C2N(CCc2ccc(OC)c(OC)c2)C1=O,0,-,-,-,-,0
Cc1cc(-c2ccccc2)nc(N/N=C/c2ccccc2)n1,65,0,-,0,0,0
O=C(CSc1ccc(Br)cc1)Nc1ccc(N2CCOCC2)cc1,0,0,-,0,0,0
CCNC(=O)COc1ccc(/C=C2\COc3ccccc3C2=O)cc1OC,0,70.6,-,0,0,0
O=C(NCc1csc(-c2ccccc2)n1)c1cc(F)cc2c1OCOC2,0,0,0,0,0,0
COc1ccccc1C(C)NCC(=O)NC(=O)NCc1ccco1 (stereo not drawn),0,0,-,0,0,0
C(=N\NC1=Nc2cccc3cccc1c23)/c1ccccn1,71,0,0,0,51,0
O=C(NCc1ccccc1Cl)c1ccc(S(=O)(=O)N2CCCC2)cc1,0,52,-,0,0,0
CC(C)C[C@H]1CN([C@@H](CC(C)C)CN2CCC[C@@H]2CN2C(=S)NC[C@@H]2Cc2ccc(O)cc2)C(=S)N1CC1CCCCC1,0,95,-,-55,65,0
CN(c1ccc(F)cc1)S(=O)(=O)c1ccc2[nH]cc(C(=O)O)c(=O)c2c1,0,0,62,0,0,0
COc1ccc2nc(NC(=O)c3ccccc3C(=O)O)sc2c1,0,0,-,0,0,0
CCOC(=O)c1c(NC(=O)COC(=O)/C=C/c2ccco2)sc2c1CC(C)(C)NC2(C)C,0,0,-,0,0,0
Cc1ccc(N(C)S(=O)(=O)c2cccc(C(=O)NC3CC(C)(C)NC(C)(C)C3)c2)cc1,0,0,-,0,0,0
Cn1c2c(c(=O)n(C)c1=O)C(C(F)(F)F)(C(F)(F)F)N=C(c1ccccc1Cl)N2,0,0,0,0,0,0
Cc1nn(-c2ccccc2)c2nc(N)c(C#N)c(-c3ccc(F)cc3)c12,58,91,0,0,0,0
C=CCC[C@@H](Cc1ccc(F)cc1)C(=O)OC[C@@H](Cc1c[nH]c2ccccc12)NC(=O)[C@@H](CC=C)CC(=O)NCCO,0,0,-,0,0,0
CC1(C)CC1C(=O)Nc1ccc([N+](=O)[O-])cc1Br (stereo not drawn),0,0,0,0,0,0
Oc1ccccc1/C=N/Nc1nccnc1Cl,0,0,0,0,0,0
CCOC(=O)c1ccc(N2C(=O)[C@@H](c3ccccc3)[C@H]2c2ccccc2)cc1,0,0,-,0,0,0
Cc1ccc(-c2csc(NC(=O)CSc3nnc4c(n3)[nH]c3ccccc34)n2)cc1,51.5,55.9,0,0,0,0
O=C(O)c1cc2c([nH]c1=O)CCCC2,0,0,0,0,0,0
Cc1cc(NC(=O)c2ccco2)c(=O)n(Cc2cccc(C(F)(F)F)c2)c1,0,0,-,0,0,0
